Measurements as given in the supplement of paper PMC10849652.
Of roughly 7,900 targets only a part is listed; those with a hit were picked by preference. About 0.6% of all pairs of compound and target were hits. A number with no mark means an inactive call.

Tests used:
Experiment in all cases: log2 fold change, soluble protein after heating vs DMSO (PISA); higher = thermal stabilisation; K562 cells, 10 uM, 30 min; active = over 0.2 and 3.5 SD of the protein, either way, in both replicates (recomputed)
[1] = compound: CC[C@@H]1C(=O)N(C)c2cnc(Nc3ccc(C(=O)NC4CCN(C)CC4)cc3OC)nc2N1C1CCCC1
Summary of the method: (§1)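 Values are thermal stability changes relative to control samples and are taken from duplicates. They are stated as log2 fold changes. Before quantification by TMTpro 16plex LC-MS/MS with equalised channel sums, K562 cells at 2×10^6 cells/mL were treated with 10 μM compound for 30 min, heated in aliquots for 3 min across 48°C-58°C, pooled, extracted in PBS with 0.5% NP-40 at 4°C, and centrifuged at 21,000xg for 90 min to give the soluble supernatant.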

volasertib = compound: CC[C@@H]1C(=O)N(C)c2cnc(Nc3ccc(C(=O)N[C@H]4CC[C@H](N5CCN(CC6CC6)CC5)CC4)cc3OC)nc2N1C(C)C [volasertib]
Summary of the method: as §1

[2] = compound: CC[C@H](C)N1C=C(C2=C(C=C(C=C21)C3=CN=C(C=C3)N4CCNCC4)C(=O)NCC5=C(C=C(NC5=O)C)C)C
Summary of the method: as §1

epoxomicin = compound: CC[C@H](C)[C@@H](C(=O)N[C@@H]([C@@H](C)O)C(=O)N[C@@H](CC(C)C)C(=O)[C@]1(CO1)C)NC(=O)[C@H]([C@@H](C)CC)N(C)C(=O)C [epoxomicin]
Summary of the method: as §1

[3] = compound: CCn1c(C(=O)N(C2CC2)C2CC2)cc2c3c(ncn3C)c(Nc3cc(C)n(C)n3)nc21
Summary of the method: as §1

[4] = compound: CCn1cc(-c2ccnc3[nH]c(-c4cccc(CN(C)C)c4)cc23)c(-c2ccc(NC(=O)N(C)C)cc2)n1
Summary of the method: as §1

[5] = compound: CN(C)CC(=O)Nc1ccc2[nH]c(=O)c3ccccc3c2c1
Summary of the method: as §1

rosiglitazone = compound: CN(CCOC1=CC=C(C=C1)C[C@H]2C(=O)NC(=O)S2)C3=CC=CC=N3 (racemic) [rosiglitazone]
Summary of the method: as §1

[6] = compound: CN1C2=C(C3=C1C(=O)N(N=C3)CC4=CC(=CC=C4)N)SC(=C2)S(=O)C
Summary of the method: as §1

[7] = compound: CN1CCC(CNc2ccc3ncc(-c4cccc(OC(F)(F)F)c4)n3n2)CC1
Summary of the method: as §1

saracatinib = compound: CN1CCN(CCOc2cc(OC3CCOCC3)c3c(Nc4c(Cl)ccc5c4OCO5)ncnc3c2)CC1 [saracatinib]
Summary of the method: as §1

sotrastaurin = compound: CN1CCN(c2nc(C3=C(c4c[nH]c5ccccc45)C(=O)NC3=O)c3ccccc3n2)CC1 [sotrastaurin]
Summary of the method: as §1

alvocidib = compound: CN1CC[C@H](c2c(O)cc(O)c3c(=O)cc(-c4ccccc4Cl)oc23)[C@H](O)C1 [alvocidib]
Summary of the method: as §1

Tubastatin A = compound: CN1CCc2c(c3ccccc3n2Cc2ccc(C(=O)NO)cc2)C1 [Tubastatin A]
Summary of the method: as §1

[8] = compound: CNC(=O)C1=CC=CC=C1NC2=NC(=NC=C2Cl)NC3=C(C=C(C=C3)N4CCOCC4)OC
Summary of the method: as §1

defactinib = compound: CNC(=O)c1ccc(Nc2ncc(C(F)(F)F)c(NCc3nccnc3N(C)S(C)(=O)=O)n2)cc1 [defactinib]
Summary of the method: as §1

rucaparib = compound: CNCc1ccc(-c2[nH]c3cc(F)cc4c3c2CCNC4=O)cc1 [rucaparib]
Summary of the method: as §1

[9] = compound: CNc1nc(-c2ccc3c(N)n[nH]c3c2)cc(N2C[C@@H](C(=O)NC3CCCCC3)CC[C@H]2C)n1
Summary of the method: as §1

encorafenib = compound: COC(=O)N[C@@H](C)CNc1nccc(-c2cn(C(C)C)nc2-c2cc(Cl)cc(NS(C)(=O)=O)c2F)n1 [encorafenib]
Summary of the method: as §1

[10] = compound: COC(=O)[C@H](CCSC)NC(=O)C1=C(C=C(C=C1)NC[C@H](CS)N)C2=CC=CC=C2
Summary of the method: as §1

UniProt Q9P2R7, sequence (Q9P2R7 whole entry, looked up): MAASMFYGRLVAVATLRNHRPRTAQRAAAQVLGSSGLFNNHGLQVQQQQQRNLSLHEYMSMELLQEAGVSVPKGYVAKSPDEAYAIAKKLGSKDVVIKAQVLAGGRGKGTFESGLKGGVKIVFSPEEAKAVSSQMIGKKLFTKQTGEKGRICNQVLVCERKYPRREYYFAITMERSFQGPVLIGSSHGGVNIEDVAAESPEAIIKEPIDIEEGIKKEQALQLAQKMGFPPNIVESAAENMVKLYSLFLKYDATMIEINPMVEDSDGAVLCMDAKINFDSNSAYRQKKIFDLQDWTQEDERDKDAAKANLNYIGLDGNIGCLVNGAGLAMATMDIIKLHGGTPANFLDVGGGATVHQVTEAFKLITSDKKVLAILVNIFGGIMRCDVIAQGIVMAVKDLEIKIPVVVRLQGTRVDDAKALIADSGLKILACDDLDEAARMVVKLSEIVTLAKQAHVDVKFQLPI
UniProt Q13573, sequence (Q13573 whole entry, looked up): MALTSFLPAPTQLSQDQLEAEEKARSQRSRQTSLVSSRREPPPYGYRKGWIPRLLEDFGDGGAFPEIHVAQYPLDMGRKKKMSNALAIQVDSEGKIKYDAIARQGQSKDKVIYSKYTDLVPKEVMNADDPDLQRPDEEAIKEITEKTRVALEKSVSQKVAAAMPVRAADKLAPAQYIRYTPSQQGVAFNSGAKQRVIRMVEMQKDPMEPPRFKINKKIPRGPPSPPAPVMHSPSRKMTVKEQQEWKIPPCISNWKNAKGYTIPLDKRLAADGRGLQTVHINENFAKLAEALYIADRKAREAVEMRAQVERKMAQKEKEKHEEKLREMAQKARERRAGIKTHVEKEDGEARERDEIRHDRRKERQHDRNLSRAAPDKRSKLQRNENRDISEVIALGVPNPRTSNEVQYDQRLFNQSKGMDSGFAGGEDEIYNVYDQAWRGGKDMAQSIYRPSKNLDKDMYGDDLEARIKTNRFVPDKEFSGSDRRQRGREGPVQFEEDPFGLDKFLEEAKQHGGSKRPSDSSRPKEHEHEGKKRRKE
UniProt O95772, sequence (O95772 whole entry, looked up): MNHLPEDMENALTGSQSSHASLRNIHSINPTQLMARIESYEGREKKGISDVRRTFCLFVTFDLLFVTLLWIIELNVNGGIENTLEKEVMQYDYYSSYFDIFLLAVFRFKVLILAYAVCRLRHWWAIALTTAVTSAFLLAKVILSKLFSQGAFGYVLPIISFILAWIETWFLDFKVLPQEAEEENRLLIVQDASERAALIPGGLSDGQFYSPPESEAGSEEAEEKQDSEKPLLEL
UniProt P15907, sequence (P15907 whole entry, looked up): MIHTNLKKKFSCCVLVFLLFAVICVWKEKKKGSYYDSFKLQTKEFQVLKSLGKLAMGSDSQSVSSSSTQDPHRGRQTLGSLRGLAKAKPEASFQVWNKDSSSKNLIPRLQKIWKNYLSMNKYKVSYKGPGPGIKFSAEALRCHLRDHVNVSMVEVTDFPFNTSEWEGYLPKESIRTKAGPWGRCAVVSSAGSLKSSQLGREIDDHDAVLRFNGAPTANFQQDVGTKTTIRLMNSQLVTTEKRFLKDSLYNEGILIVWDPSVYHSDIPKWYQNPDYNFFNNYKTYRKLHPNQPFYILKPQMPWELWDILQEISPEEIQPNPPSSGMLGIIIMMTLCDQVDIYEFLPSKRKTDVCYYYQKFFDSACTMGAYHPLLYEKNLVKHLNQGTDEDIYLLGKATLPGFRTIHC
UniProt Q9Y5L4, sequence (Q9Y5L4 whole entry, looked up): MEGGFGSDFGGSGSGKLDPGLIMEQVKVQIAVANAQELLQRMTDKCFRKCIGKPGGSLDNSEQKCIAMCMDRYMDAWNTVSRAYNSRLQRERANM
UniProt P42226, sequence (P42226 whole entry, looked up): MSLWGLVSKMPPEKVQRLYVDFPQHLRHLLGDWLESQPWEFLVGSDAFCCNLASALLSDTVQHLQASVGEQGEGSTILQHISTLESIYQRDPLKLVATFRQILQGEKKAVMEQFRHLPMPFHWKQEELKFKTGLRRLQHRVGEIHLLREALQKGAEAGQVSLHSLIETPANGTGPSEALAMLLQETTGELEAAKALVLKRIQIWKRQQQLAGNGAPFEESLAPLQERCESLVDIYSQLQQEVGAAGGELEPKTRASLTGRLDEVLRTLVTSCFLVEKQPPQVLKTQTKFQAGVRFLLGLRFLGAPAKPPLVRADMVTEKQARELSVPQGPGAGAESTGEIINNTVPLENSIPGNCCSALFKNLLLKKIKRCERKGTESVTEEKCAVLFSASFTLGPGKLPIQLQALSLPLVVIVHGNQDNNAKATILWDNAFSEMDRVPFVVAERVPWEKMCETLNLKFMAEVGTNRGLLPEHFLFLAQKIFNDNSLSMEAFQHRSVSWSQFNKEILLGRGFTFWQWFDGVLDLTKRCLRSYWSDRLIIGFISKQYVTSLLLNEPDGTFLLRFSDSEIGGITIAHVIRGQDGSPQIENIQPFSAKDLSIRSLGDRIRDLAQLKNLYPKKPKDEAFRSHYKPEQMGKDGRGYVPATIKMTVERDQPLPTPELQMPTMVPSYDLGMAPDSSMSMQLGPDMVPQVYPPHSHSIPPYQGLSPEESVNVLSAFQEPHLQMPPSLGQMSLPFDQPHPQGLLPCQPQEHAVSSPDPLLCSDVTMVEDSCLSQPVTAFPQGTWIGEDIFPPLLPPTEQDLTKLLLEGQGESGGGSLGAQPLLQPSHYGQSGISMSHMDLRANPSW
UniProt P53597, sequence (P53597 whole entry, looked up): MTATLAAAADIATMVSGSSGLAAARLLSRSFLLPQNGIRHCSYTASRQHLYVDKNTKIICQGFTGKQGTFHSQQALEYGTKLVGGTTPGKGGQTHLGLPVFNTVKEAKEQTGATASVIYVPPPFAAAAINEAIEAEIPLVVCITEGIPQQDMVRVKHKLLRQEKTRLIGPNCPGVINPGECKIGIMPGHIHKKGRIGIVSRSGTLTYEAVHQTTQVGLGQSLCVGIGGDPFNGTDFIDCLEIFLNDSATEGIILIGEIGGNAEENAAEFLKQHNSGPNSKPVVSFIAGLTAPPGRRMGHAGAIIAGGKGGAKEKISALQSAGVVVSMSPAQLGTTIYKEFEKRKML

| Target | log2 fold change [1] | log2 fold change (volasertib) | log2 fold change [2] | log2 fold change (epoxomicin) | log2 fold change [3] | log2 fold change [4] | log2 fold change [5] | log2 fold change (rosiglitazone) | log2 fold change [6] | log2 fold change [7] | log2 fold change (saracatinib) | log2 fold change (sotrastaurin) | log2 fold change (alvocidib) | log2 fold change (Tubastatin A) | log2 fold change [8] | log2 fold change (defactinib) | log2 fold change (rucaparib) | log2 fold change [9] | log2 fold change (encorafenib) | log2 fold change [10] |
| --- | --- | --- | --- | --- | --- | --- | --- | --- | --- | --- | --- | --- | --- | --- | --- | --- | --- | --- | --- | --- |
| SPTBN4 (UniProt Q9H254) | 0.051 | -0.293 | -0.025 | -0.018 | -0.065 | -0.1 | 0.171 | 0.017 | 0.011 | 0.153 | -0.056 | 0.009 | 0.095 | -0.005 | -0.284 | 0.039 | 0.059 | -0.035 | -0.076 | -0.002 |
| STARD3NL (UniProt O95772) | 0.037 | -0.022 | -0.036 | -0.085 | 0.007 | -0.014 | -0.068 | 0.014 | -0.058 | -0.371 (active) | 0.103 | -0.004 | -0.01 | -0.05 | 0.013 | -0.007 | -0.164 | -0.052 | 0.068 | -0.046 |
| SUCLG1 (UniProt P53597) | 0.008 | -0.044 | 0.063 | 0.031 | -0.013 | -0.012 | -0.027 | 0.037 | -0.041 | -0.097 | 0.042 | 0.019 | -0.028 | -0.005 | 0.015 | -0.057 | 0.016 | -0.006 | -0.001 | 0.016 |
| STAT6 (UniProt P42226) | -0.196 | -0.594 (active) | -0.02 | -0.074 | -0.033 | 0.1 | 0.093 | 0.038 | 0.018 | -0.11 | 0.087 | 0.115 | -0.153 | 0.101 | 0.029 | -0.121 | 0.076 | 0.201 | 0.189 | -0.168 |
| SUCLA2 (UniProt Q9P2R7) | 0.013 | -0.105 | 0.052 | 0.016 | 0.01 | -0.049 | 0.018 | 0.065 | -0.071 | -0.05 | -0.013 | 0.03 | 0.011 | 0.024 | 0.011 | -0.037 | -0.029 | -0.048 | 0.021 | -0.008 |
| ST6GAL1 (UniProt P15907) | -0.221 (active) | -0.257 | 0.003 | -0.066 | 0.019 | 0.01 | 0.041 | 0.058 | -0.057 | -0.149 | -0.001 | 0.018 | 0.006 | 0.026 | 0.159 | -0.03 | 0.004 | 0.05 | 0.037 | -0.08 |
| TIMM13 (UniProt Q9Y5L4) | 0.019 | -0.048 | 0.027 | 0.213 | 0.024 | 0 | -0.032 | 0.029 | -0.094 | 0.237 | 0.065 | -0.007 | -0.035 | -0.007 | 0.007 | -0.038 | -0.028 | 0.043 | 0.044 | 0 |
| SNW1 (UniProt Q13573) | 0.094 | 0.078 | -0.052 | -0.012 | 0.03 | 0.044 | -0.027 | -0.047 | 0 | 0.078 | 0.01 | 0.003 | 0.128 | -0.033 | 0.038 | 0.131 | 0.042 | -0.082 | -0.005 | -0.005 |
